CYP2C9 activ – increases human cytochrome P450 2C9 activity | P11712 | recombinant CYP2C9, luciferin-H conversion, luminescence; stronger effect = higher value; factor 1 = untreated enzyme, 0 = blocked | activation factor at 5 µM | 1.4% of 96,000 active;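 active = activation factor of 2 or more for CYP2C9 at a 5 µM dose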
CYP2C19 act – increases human CYP2C19 enzyme activity | recombinant CYP2C19, luciferin-H EGE luminescence; stronger effect = higher value; 0 = fully inhibited enzyme, 1 = untreated enzyme | activation factor at 5 µM | AID 1025 | P33261 | 96,000 tested, under 10 active;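 active = activation factor of at least 2 at 5 µM in the primary screen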
Target sequence (P33261 whole entry, looked up): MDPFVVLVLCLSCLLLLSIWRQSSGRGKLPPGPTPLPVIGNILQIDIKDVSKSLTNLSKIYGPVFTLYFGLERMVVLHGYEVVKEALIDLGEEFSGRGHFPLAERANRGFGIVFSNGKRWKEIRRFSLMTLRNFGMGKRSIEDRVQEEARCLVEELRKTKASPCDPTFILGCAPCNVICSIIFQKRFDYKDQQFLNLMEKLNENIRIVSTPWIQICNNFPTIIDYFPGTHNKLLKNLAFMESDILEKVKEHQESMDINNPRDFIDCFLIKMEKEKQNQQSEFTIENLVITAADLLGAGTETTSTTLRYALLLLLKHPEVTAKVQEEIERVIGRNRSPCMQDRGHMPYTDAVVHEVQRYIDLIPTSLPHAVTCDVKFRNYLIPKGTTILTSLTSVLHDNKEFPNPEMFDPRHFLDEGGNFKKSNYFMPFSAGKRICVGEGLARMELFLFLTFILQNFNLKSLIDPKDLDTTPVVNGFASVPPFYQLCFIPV
sEH inh – blocks human soluble epoxide hydrolase activity | recombinant human sEH enzymatic activity assay | inhibition, % at 2 µM | 0.34% of 91,000 active | AID 707; in the data active = inhibition above about 80%
sEH act – activators of human soluble epoxide hydrolase | purified human sEH enzymatic activity, activator screen | activation, % at 2 µM | 0.04% of 91,000 active | AID 717; in the data active = activation above about 37%
CYP2C9 inhib – inhibitors of human CYP2C9; inhibition, % at 5 µM; CYP2C9 Supersomes, luciferin-H conversion, luminescence; 20% of 96,000 active;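 active = blocking of liver enzyme CYP2C9 beyond about 50% at 5 µM, limit read from the data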
CYP2C19 inhib – blocks human cytochrome P450 2C19 | P33261 | CYP2C19 Supersomes, luciferin-H EGE luminescence, 30 min | inhibition, % at 5 µM | 21% of 96,000 active | AID 778;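 active = CYP2C19 inhibition above a set limit at 5 µM in the primary screen, cut at about 50% in these data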
Hits are given with their value; n = inactive; x = no result given. Hits are enriched below; roughly 27% of the tested compounds scored in any of these assays.

SMILES | CYP2C9 activ | CYP2C19 act | sEH inh | sEH act | CYP2C9 inhib | CYP2C19 inhib
O=c1c2ccccc2nc(SCc2nnc(-c3ccccc3)o2)n1-c1ccc(F)cc1F | n | n | n | n | 99 | 77
CCOc1ccccc1CN1C(=O)NC(C)(c2ccccc2)C1=O (stereo unspecified) | n | n | n | n | n | 94
CC(=O)N(Cc1cc2c(C)cc(C)cc2[nH]c1=O)C1CCCCC1 | n | n | n | n | 63 | n
O=C(CCSc1nnc(-c2ccncc2)o1)Nc1ccccc1Cl | n | n | n | n | 61.3 | 86.8
Cc1nc(SCC(=O)N2CCC(C(N)=O)CC2)n[nH]1 | n | n | n | n | n | n
COc1ccc(N2C(=O)C(Cl)=C(N3CCCC(C)C3)C2=O)cc1 (stereo unspecified) | n | n | n | n | 84.9 | 83.8
CCOc1ccccc1N(CC(=O)Nc1cc(OC)ccc1OC)S(C)(=O)=O | n | n | n | n | 84 | 96
CCOc1ccccc1NC(=O)c1ccoc1C | n | n | n | n | n | n
CCC(C)(C)NC(=O)CN(C(=O)c1snc(C(N)=O)c1N)c1ccc(OC)c(OC)c1 | n | n | n | n | n | n
COc1ccc(-c2cc3nc(C)cc(NCCO)n3n2)cc1 | n | n | n | n | n | n
Cc1nnc2ccc(N3CCN(c4ccccn4)CC3)nn12 | n | n | x | x | n | n
COc1ccc(/C=C2\C(=O)N(c3nc(-c4ccc(Br)cc4)cs3)N=C2c2ccccc2)cc1 | x | x | n | n | x | x
CCOC(=O)CSc1ncc(OC)c(Sc2ccc(OC)cc2)n1 | n | n | x | x | 84 | n
C=CCOC(=O)C1=C(C)NC(SCC(=O)NC(=O)OCC)=C(C#N)C1c1cccnc1 (stereo unspecified) | n | n | n | n | 92 | 87
N#Cc1nc(-c2cccs2)oc1NCc1ccccc1Cl | n | n | n | n | 57 | n
Cc1ccc(-c2nnn(CC(=O)N3CCCCC3)n2)c(-n2cnnn2)c1 | n | n | n | n | n | n
Cc1nn(-c2ccc(F)cc2)c2c1cc(C#N)c1nc3ccccc3n12 | n | n | n | n | n | n
CC(C)(C)SCCNS(=O)(=O)c1ccc2ccccc2c1 | 2.7 | n | n | n | n | 86.5
O=[N+]([O-])c1cc(Cl)cc(/C=N\Nc2ccccn2)c1O | n | n | n | n | 50 | 54
CCCCN(CC)C(=O)CSc1cc(=O)n(C)c2ccccc12 | n | n | n | n | n | 64
CCOC(=O)C1CCN(C(=O)COC(=O)COc2ccccc2OC)CC1 | n | n | n | n | n | n
CC(C)CC(=O)N1CCN(Cc2cccc(F)c2)CC1 | n | n | n | n | n | 59
CSc1nc(NCc2ccco2)c2ccccc2n1 | n | n | n | n | 64 | 64
C=CCSC(=C(C#N)C#N)c1cc2c([nH]1)CCCC2 | n | n | n | n | 63 | n
COCCNC(=O)CSc1nc2ccccc2c2nc(C)nn12 | n | n | n | n | n | n
SMILES | CYP2C9 activ | CYP2C19 act | sEH inh | sEH act | CYP2C9 inhib | CYP2C19 inhib
O=C(NCC1OCCc2ccccc21)c1ccco1 (stereo unspecified) | n | n | n | n | n | n
CCOc1cccc(NC(=O)C2CC(=O)N(C)C(=Nc3cccc(F)c3)S2)c1 (stereo unspecified) | n | n | n | n | 75 | 51
O=C(CSc1ncn(-c2ccccc2)n1)N1CCN(c2ccccc2)CC1 | n | n | n | n | 58.6 | 63.6
Cc1ccccc1OCCn1nc(C(=O)O)c2ccccc2c1=O | n | n | n | n | n | 54
O=C(NC(=S)Nc1ccc(N2CCCCC2)c(Cl)c1)c1cccs1 | x | x | n | n | x | x
CCOc1ccccc1N1CC(C(=O)Nc2ccc(C(=O)O)cc2)CC1=O (stereo unspecified) | n | n | n | n | n | n
CCN(C(=O)CCN1C(=O)c2ccccc2C1=O)C1CCCCC1 | n | n | n | n | n | 78
CSCCC(NC(N)=O)C(=O)NCc1ccc(Cl)cc1 (stereo unspecified) | n | n | n | n | n | n
CCCCN(CCCC)S(=O)(=O)c1ccc2[nH]c(=O)[nH]c2c1 | n | n | n | n | n | n
COC(=O)c1nn(-c2ccccc2)c(Sc2ccc(OC)cc2)c1/C=N/O | n | n | n | n | n | n
CCc1ccccc1NC(=O)CN(C)Cc1nc(N)nc(Nc2ccccc2C)n1 | n | n | n | n | n | 68

From PubChem
